Assay results: PubChem BioAssay (Tox21)
Results filed as inconclusive are left out. A call without a number means that no potency is given here. Calls of active or inactive are those of the source. Calls come from the whole dose curve; as a rule, active = well fitted inhibition curve with a large enough effect in the repeat runs; inconclusive = weak or mixed curves; inactive = flat fitted curve, though single readings scatter.

What follows are compounds tested against Voltage-gated inwardly rectifying potassium channel KCNH2 (Homo sapiens) (UniProt Q12809) (assay: Human Ether-a-go-go-Related Gene (hERG) channel small molecule antagonists: fluorescence cell-based qHTS assay (AID 1671200; note: nearly all actives have a fitted effect of over 50% in size)). Conditions: hERG-U2OS cells, FluxOR thallium flux fluorescence; series mostly up to 76.8 µM.
Voltage-gated inwardly rectifying potassium channel KCNH2 (Homo sapiens), sequence (Q12809 whole entry, looked up): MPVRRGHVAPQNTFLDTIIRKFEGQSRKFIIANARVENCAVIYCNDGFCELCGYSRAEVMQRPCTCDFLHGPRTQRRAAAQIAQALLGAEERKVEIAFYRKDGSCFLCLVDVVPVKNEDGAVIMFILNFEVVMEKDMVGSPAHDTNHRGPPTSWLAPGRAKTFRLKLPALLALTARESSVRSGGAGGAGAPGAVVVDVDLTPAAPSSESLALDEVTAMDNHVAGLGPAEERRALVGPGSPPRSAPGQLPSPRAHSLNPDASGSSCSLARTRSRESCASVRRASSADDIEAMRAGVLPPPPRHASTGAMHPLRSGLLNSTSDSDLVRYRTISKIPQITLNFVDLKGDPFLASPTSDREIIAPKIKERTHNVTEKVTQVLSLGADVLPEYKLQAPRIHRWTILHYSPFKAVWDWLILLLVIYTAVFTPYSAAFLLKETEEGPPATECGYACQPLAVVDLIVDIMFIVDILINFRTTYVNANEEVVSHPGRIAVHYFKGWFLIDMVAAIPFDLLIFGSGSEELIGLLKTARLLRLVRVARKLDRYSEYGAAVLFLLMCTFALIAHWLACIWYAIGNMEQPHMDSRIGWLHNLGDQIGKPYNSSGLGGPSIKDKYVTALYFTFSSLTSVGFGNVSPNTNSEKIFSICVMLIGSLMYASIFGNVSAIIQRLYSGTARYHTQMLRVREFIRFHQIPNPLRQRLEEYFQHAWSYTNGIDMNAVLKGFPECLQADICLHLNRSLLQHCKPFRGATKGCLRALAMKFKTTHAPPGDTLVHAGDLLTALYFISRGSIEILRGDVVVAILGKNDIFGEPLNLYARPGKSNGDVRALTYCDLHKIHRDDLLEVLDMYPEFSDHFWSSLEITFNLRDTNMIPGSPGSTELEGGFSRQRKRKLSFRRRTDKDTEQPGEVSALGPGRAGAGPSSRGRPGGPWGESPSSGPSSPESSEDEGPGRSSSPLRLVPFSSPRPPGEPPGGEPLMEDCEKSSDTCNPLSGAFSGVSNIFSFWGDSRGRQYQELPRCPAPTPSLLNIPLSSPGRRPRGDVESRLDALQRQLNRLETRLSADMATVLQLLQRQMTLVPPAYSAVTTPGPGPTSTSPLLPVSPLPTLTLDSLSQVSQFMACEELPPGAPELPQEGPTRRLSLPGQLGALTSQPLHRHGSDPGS
Excerpt: National Center for Advancing Translational Sciences [NCATS]
U.S. Environmental Protection Agency [EPA]
National Institutes of Environmental Health Sciences [NIEHS]
National Toxicology Program [NTP]
U.S. Food and Drug Administration [FDA]
Mutations in the hERG channel cause Long QT (LQT) syndrome. LQT syndrome is a cardiac disorder which can cause ventricle arrhythmia and sudden death. Additionally, compounds which block the hERG channel can cause acquired LQT syndrome. Several FDA approved drugs have been removed from the market due to their hERG blocking activity. A cell-based hERG channel inhibition assay can be used to screen chemical compounds that inhibit hERG channel. This assay measures hERG channel activity using thallium ions as surrogate ions to measure potassium into the cells.
Tox21 Assay Protocol Summary:
hERG-U2OS cells were resuspended in culture medium and dispensed into 1536-well, black wall/clear-bottom plates at 1000cells/well/3uL using a Multidrop Combi dispenser (Thermo Fisher, Waltham, MA). After plates were incubated at 37 C overnight, 3 uL of Loading Buffer provided by FluxOR II Potassium Ion Channel Assay kit (Thermo, Carlsbad, CA) was added to each well. The assay plates were then incubated at room temperature in the dark for 1h. […] After the assay plates were incubated at room temperature for 10 min, 1 uL of Stimulus Buffer provided by FluxOR II Potassium Ion Channel Assay kit was added into each well and fluorescence intensity (480nm excitation/540nm emission) was continuously measured for 2 min at 1 second intervals using a Functional Drug Screening System (FDSS) 7000EX kinetic plate reader (Hamamatsu, Japan).
Potency is the fitted concentration of half-maximal effect.

Structure (SMILES) | Potency
ClCCCN1CCN(c2cccc(Cl)c2)CC1 | 10.7 µM (active)
CC(C)(C)C(=O)C(Oc1ccc(Cl)cc1)n1cncn1 (stereo not given) | inactive
O=C(CCN1CC1)OCC(CO)(COC(=O)CCN1CC1)COC(=O)CCN1CC1 | inactive
O=C(Cc1ccccc1)OCc1ccccc1 | inactive
O=NN1CCCCC1 | inactive
CCCCc1c(C)nc(NCC)[nH]c1=O | inactive
ClCCOCOCCCl | inactive
O=[N+]([O-])c1cccc2cccnc12 | inactive
CC(N)=S | inactive
ClC(Br)Br | inactive
N#CC(O)c1ccccc1 (stereo not given) | inactive
CCOC(=O)C(c1c(O)c2ccccc2oc1=O)c1c(O)c2ccccc2oc1=O | inactive
NC(=O)O | inactive
CNC(=O)N(C)c1nc2ccccc2s1 | inactive
COCC(=O)N(c1c(C)cccc1C)N1CCOC1=O | inactive
CC1=NNC(=O)N(/N=C/c2cccnc2)C1 | inactive
O=C(Nc1ccccc1)N(Cc1ccc(Cl)cc1)C1CCCC1 | 38.9 µM (active)
COC(=O)c1ccccc1S(=O)(=O)NC(=O)Nc1nc(C)cc(C)n1 | inactive
CCCCP(CCCC)CCCC | inactive
Cc1cccc(C#N)c1 | inactive

Structure (SMILES) | Potency
CC(C)COP(=O)(OCC(C)C)OCC(C)C | inactive
COP(=S)(OC)Oc1ccc(S(N)(=O)=O)cc1 | inactive
CNCC(=O)c1ccc(O)c(O)c1 | inactive
CCN(CC)CCOC(=O)C(C)(c1ccccc1)c1ccccc1 | 10.7 µM (active)
Nc1cnn(-c2ccccc2)c(=O)c1Cl | inactive
CC(C)(C)OC(=O)c1ncn2c1[C@@H]1CCCN1C(=O)c1c(Br)cccc1-2 | inactive
CCCSC(=O)N(CCC)CCC | inactive
Cc1nc(N)nc(N)n1 | inactive
CN1CCN(C(=O)O[C@H]2c3nccnc3C(=O)N2c2ccc(Cl)cn2)CC1 | inactive
Nc1c(Br)cc([N+](=O)[O-])cc1[N+](=O)[O-] | inactive
CNNC | inactive
O=[N+]([O-])c1cccc(O)c1 | inactive
CCc1cc2c(s1)-n1c(C)nnc1CN=C2c1ccccc1Cl | inactive
O=C(NCO)NCO | inactive
Nc1cc2c3c(c1)C(c1ccccc1)=N[C@@H](NC(=O)c1cccnc1)C(=O)N3CC2 | inactive
CCOC(=O)N(C)C(=O)CSP(=S)(OCC)OCC | inactive
COC(=O)C1=CCCN(C)C1 | inactive
Nc1cc(Cl)ccc1O | inactive
O=C1OC(c2ccc(O)c(S(=O)(=O)O)c2)(c2ccc(O)c(S(=O)(=O)O)c2)c2c(Br)c(Br)c(Br)c(Br)c21 | inactive
O=[N+]([O-])c1cc(Cl)c(Cl)c(Cl)c1 | inactive
